Compound activity: PubChem, National Center for Advancing Translational Sciences (NCATS)
Rows were chosen to be rich in hits. Some 2.8% of all compounds tested hit in one or more screens of this group.
PI4K2A inh – blocks human PI4K2A kinase activity; actives 0.13% (n = 420,000); activity change, negative = inhibition, % at 76.9 µM; Q9BTU6; purified PI4K2A, ADP-Glo luminescence, 1 h; hits give low values; AID 1346378; in the data active = activity change below about -50%; inconclusive = mostly about -30% to -49%;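 note: -100% = wells without enzyme as full effect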
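PI4K2A activity was measured by ADP-Glo luminescence: enzyme (4 ug/mL stock) and phosphatidylinositol (1.2 mM stock) in Tris pH 7.5/MgCl2/EGTA/Triton X-100 buffer were reacted with ATP (300 microM stock) for one hour at ambient temperature.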
Pol iota inh – blocks human DNA polymerase iota activity | Potency, µM (doses to about 115 µM), without a hit: at the top dose activity, negative = inhibition, actives largely listed as inhibitors | actives 1% (n = 390,000) | Q9UNA4 | AID 588590 | Pol iota fluorescent replication assay, 10 min; note: potency is the fitted concentration of half-maximal effect
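Fluorescent replication assay read twice, at 0 min and 10 min after adding 50 nM (final) substrate. Enzyme (10 nM) and compounds were first incubated 15 min at room temperature; enzyme-free buffer wells were negative controls.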
Pol kappa inh – inhibitors of human DNA polymerase kappa. Q9UBT6. purified Pol kappa, fluorescent DNA synthesis assay, 10 min. Potency, µM (doses to about 107 µM), inactives show top-dose activity, negative = inhibition, actives largely listed as inhibitors. actives 0.53% (n = 400,000). AID 588579; note: potency is the fitted concentration of half-maximal effect; % is set by controls: 0 for no effect and ±100 for the full control effect
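Readout: fluorescence, taken kinetically at 0 and 10 min. Conditions: 10 nM Pol kappa, 15 min RT compound preincubation, 50 nM substrate final. Controls: enzyme-free buffer wells.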
PI5P4K alpha inh – inhibitors of human PI5P4K alpha | actives 1.2% (n = 330,000) | max response, % | P48426 | PI5P4Kalpha enzyme, ADP-Glo luminescence, 60 min; hits give low values; active = max response of -50% or lower; inconclusive = between -30% and -50%; inactive = -30% or higher; note: value at the top dose of about 77 µM; % is set by controls: 0 for no effect and ±100 for the full control effect
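ADP-Glo luminescence end-point read after a 60 min room-temperature kinase reaction of PI5P4Kalpha plus substrate, initiated with ATP at 5 microM final. Buffer: 0.038 M HEPES pH 7.4, EGTA, 0.1% CHAPS, 5% DMSO.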
Pol beta inh – blocks human DNA polymerase beta activity; P06746; Pol beta primer extension/strand displacement, fluorescence kinetic; Potency, µM (titrated, usually from 114 µM), without a hit: top-dose activity change, negative = inhibition, actives largely listed as inhibitors; actives 1.3% (n = 340,000); note: potency is the fitted concentration of half-maximal effect; % is set by controls: 0 for no effect and ±100 for the full control effect
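Homogeneous kinetic assay of primer extension and strand displacement by 10 nM Pol beta, preincubated 15 min at room temperature with compound before 50 nM substrate (final) was added. Read at 0 and 10 min; four-parameter Hill fit.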
Pol eta inh-1 – blocks human DNA polymerase eta activity; Q9Y253; recombinant Pol eta, fluorescent DNA replication assay; Potency, µM (highest dose often 114 µM), inactives show at the highest dose activity change, negative = inhibition, most hits filed as inhibitors; actives 1.2% (n = 390,000); AID 588591; note: potency is the fitted concentration of half-maximal effect; % is set by controls: 0 for no effect and ±100 for the full control effect
Target sequence (Q9Y253 whole entry, looked up): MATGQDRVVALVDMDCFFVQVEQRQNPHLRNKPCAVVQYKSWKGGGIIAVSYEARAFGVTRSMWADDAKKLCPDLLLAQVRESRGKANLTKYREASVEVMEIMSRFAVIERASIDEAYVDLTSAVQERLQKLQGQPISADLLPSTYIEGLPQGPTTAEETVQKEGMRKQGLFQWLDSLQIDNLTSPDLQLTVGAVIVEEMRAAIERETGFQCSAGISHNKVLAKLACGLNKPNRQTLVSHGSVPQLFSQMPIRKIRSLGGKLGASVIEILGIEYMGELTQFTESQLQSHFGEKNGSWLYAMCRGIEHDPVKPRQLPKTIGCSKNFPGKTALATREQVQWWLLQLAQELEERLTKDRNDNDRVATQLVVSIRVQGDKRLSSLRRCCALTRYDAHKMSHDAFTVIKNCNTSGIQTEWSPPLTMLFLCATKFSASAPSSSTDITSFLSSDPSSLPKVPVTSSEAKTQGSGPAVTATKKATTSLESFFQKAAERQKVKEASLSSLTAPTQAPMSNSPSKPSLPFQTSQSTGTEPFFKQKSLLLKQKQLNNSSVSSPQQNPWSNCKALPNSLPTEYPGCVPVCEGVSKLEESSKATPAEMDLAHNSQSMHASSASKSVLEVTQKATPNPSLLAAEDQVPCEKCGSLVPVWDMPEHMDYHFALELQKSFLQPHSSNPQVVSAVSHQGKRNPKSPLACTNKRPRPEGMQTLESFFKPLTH
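Pol eta (10 nM) was preincubated with compounds for 15 min at room temperature, after which fluorescent replication substrate (50 nM final) was added to start the reaction. Fluorescence was read kinetically at 0 and 10 min.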
TbPGK inh – validation of Trypanosoma brucei phosphoglycerate kinase inhibitors. shares compounds with Pol kappa inh. TbPGK coupled GAPDH assay, Kinase-Glo luminescence. Potency, µM (doses to about 57.5 µM), for inactives: at the highest dose activity change, negative = inhibition, actives largely listed as inhibitors. actives 79% (n = 500). AID 686980; note: potency is the fitted concentration of half-maximal effect; % is set by controls: 0 for no effect and ±100 for the full control effect; nearly all actives have a fitted effect of over 65% in size
Pol iota confirm – Human Pol iota inhibitor confirmatory assay. shares compounds with Pol kappa inh. Pol iota primer extension, TAMRA/BHQ fluorescence. Potency, µM, usual class: inhibitors. actives 77% (n = 1,500); note: potency is the fitted concentration of half-maximal effect
Pol eta inh-2 – confirmation of human DNA polymerase eta inhibitors | shares compounds with Pol eta inh-1 | Pol eta primer extension, TAMRA/BHQ fluorescence, 10 min | Potency, µM, actives largely listed as inhibitors | actives 64% (n = 2,600); note: potency is the fitted concentration of half-maximal effect
* hit, by the source's call; [ ] = remark or other dose. Unless noted, calls come from the whole dose curve; as a rule, active = well fitted curve in the direction sought with a large enough effect; inconclusive = small, poorly fitted or top-dose-only effect, or another doubt; inactive = no such curve, though single readings can be large; an effect the other way counts as inactive or inconclusive.

Results for O=[N+]([O-])c1ccccc1NC(=S)N/N=C/c1ccc(O)c(O)c1 ?
PI4K2A inh: -3.7; Pol iota inh: 8.91µM*; Pol kappa inh: 20µM*; PI5P4K alpha inh: -63.1*; Pol beta inh: 3.55µM*; Pol eta inh-1: 3.55µM*; Pol iota confirm: 47.4*; Pol eta inh-2: 21.3*

Results for COc1cc(C)cc(C(=O)O)c1C1=C(O)c2cccc(O)c2C(=O)C1=O ?
PI4K2A inh: -10.3; Pol iota inh: 35.5µM*; Pol kappa inh: 50.1µM*; PI5P4K alpha inh: -77.6*; Pol beta inh: 28.2µM*; Pol eta inh-1: 15.8µM*; Pol iota confirm: 33.6*; Pol eta inh-2: 23.9*

Results for Cc1cc(/C=C(/C#N)c2nc3ccccc3[nH]2)c(C)n1-c1cc(C(=O)O)cc(C(=O)O)c1 ?
PI4K2A inh: -15.4; Pol iota inh: inconclusive; Pol kappa inh: 39.8µM*; PI5P4K alpha inh: -78.9*; Pol beta inh: 14.1µM*; Pol eta inh-1: 3.98µM*; Pol iota confirm: 37.7*; Pol eta inh-2: 16.9*

Results for CCn1c2ccccc2c2cc(NC(=O)COC(=O)c3ccc(NC(=O)CC#N)cc3)ccc21 ?
PI4K2A inh: -7.7; Pol iota inh: 22.4µM*; Pol kappa inh: 22.4µM*; PI5P4K alpha inh: inconclusive; Pol eta inh-1: inconclusive; Pol iota confirm: inconclusive; Pol eta inh-2: 60.1*

How did CCc1ccc(C(=O)c2cn(CC(=O)Nc3cccc(OC)c3)c3ccc(OC)cc3c2=O)cc1 do in these assays?
PI4K2A inh: 2.9; Pol iota inh: 12.6µM*; Pol kappa inh: 89.1µM*; Pol beta inh: 8.91µM*; Pol eta inh-1: 39.8µM*; Pol iota confirm: 8.44*; Pol eta inh-2: inconclusive

What do the screens show for `C/C=C/c1ccc2c(c1)O[C@H](CN(C)C(=O)NC1CCCC1)[C@H](C)CN([C@H](C)CO)S2(=O)=O`?
PI4K2A inh: 3.3; PI5P4K alpha inh: 1.9; Pol eta inh-1: 1.1%

Results for C=Cc1c(C)c2cc3[nH]c(cc4nc(cc5nc(cc1[nH]2)C(C)=C5CCC(=O)O)C(CCC(=O)O)=C4C)c(C)c3C=C ?
PI4K2A inh: inconclusive; Pol iota inh: 10µM*; Pol kappa inh: 9.47µM*; PI5P4K alpha inh: -50.8*; Pol beta inh: 1.41µM*; Pol eta inh-1: 4.47µM*; TbPGK inh: 0.231µM*; Pol iota confirm: 2.99*; Pol eta inh-2: 2.69*

What do the screens show for `CCc1ccc(C(=O)c2cn(CC(=O)Nc3ccc4c(c3)OCO4)c3ccc(CC)cc3c2=O)cc1`?
PI4K2A inh: -10.7; Pol iota inh: -93.7%; Pol kappa inh: -4.6%; Pol beta inh: 4.47µM*; Pol eta inh-1: 89.1µM*; Pol iota confirm: 42.3*; Pol eta inh-2: inconclusive

What do the screens show for `CCc1nc2c(OCCC3CCCCC3)cccn2c1N(C)C(=O)C(C)C`?
PI4K2A inh: 0.7; PI5P4K alpha inh: -1.2

Results for CCOC(=O)c1sc(NC(=O)c2ccc3nc[nH]c3c2)nc1C ?
PI4K2A inh: -5.4; Pol iota inh: inconclusive; Pol kappa inh: -25.4%; PI5P4K alpha inh: -19.7; Pol beta inh: inconclusive; Pol eta inh-1: inconclusive; Pol eta inh-2: inconclusive

Results for Cc1cc(/C=N/NC(=O)C(O)(c2ccccc2)c2ccccc2)c(C)n1-c1cccc(C(=O)O)c1 ?
PI4K2A inh: -4.0; Pol iota inh: 15.8µM*; Pol kappa inh: inconclusive; PI5P4K alpha inh: -50.6*; Pol beta inh: 15.8µM*; Pol eta inh-1: 10µM*; Pol iota confirm: 33.6*; Pol eta inh-2: 15.1*

Results for O=[n+]1c2c(n([O-])c3cc(F)c(N4CCCC4)cc31)CCC2 ?
PI4K2A inh: -16.2; Pol iota inh: inconclusive; Pol kappa inh: inconclusive; PI5P4K alpha inh: -22.2; Pol eta inh-1: inconclusive; Pol eta inh-2: inconclusive

Results for Cc1cc(=O)[nH]c(N/N=C/c2ccc(OC(=O)c3ccco3)cc2)n1 ?
PI4K2A inh: -3.7; Pol iota inh: 13.7%; Pol kappa inh: 9.0%; PI5P4K alpha inh: -7.4; Pol beta inh: -9.0%; Pol eta inh-1: 50.1µM*; Pol iota confirm: inconclusive

How did Cc1cc(C)cc(NC(=O)Cn2nnc(-c3nc(-c4ccncc4)no3)c2N)c1 do in these assays?
PI4K2A inh: 7.5; Pol iota inh: 24.5%; Pol kappa inh: -6.2%; Pol beta inh: inconclusive; Pol eta inh-1: 0.6%

What do the screens show for `COc1ccc(N=c2nc(-c3ccc(C)cc3)n(-c3ccccc3)s2)cc1`?
Pol iota inh: 1.6%; Pol kappa inh: 5.1%

What do the screens show for `CC(C)(C)OC(=O)N(CCc1ccccc1)Cc1cccc(OCc2cccc(NC(=O)c3ccccc3)c2)c1`?
PI4K2A inh: 3.3; Pol iota inh: -9.7%; Pol kappa inh: -4.3%; PI5P4K alpha inh: inconclusive; Pol eta inh-1: -8.1%

Results for COc1ccc(B(O)O)c(CN2CCN(C(=O)OC(C)(C)C)CC2)c1 ?
PI4K2A inh: -0.6; Pol iota inh: inconclusive; Pol kappa inh: -26.4%; PI5P4K alpha inh: -8.6; Pol eta inh-1: -5.9%; TbPGK inh: inconclusive

Results for O=C(COCCOCCOCC(=O)Nc1c(I)cc(I)c(C(=O)O)c1I)Nc1c(I)cc(I)c(C(=O)O)c1I ?
PI4K2A inh: -1.9

What do the screens show for `Cc1ccc2c(c1)N(CC(=O)N1CCOCC1)C(=O)C(C)O2` (stereo not drawn)?
PI4K2A inh: 3.4; Pol iota inh: 2.6%; Pol kappa inh: -9.3%; PI5P4K alpha inh: 0.3; Pol beta inh: 77.6%; Pol eta inh-1: 3.7%
